Screens from PubChem BioAssay.
Dicer processing = inhibitors of human Dicer processing of pre-microRNA | Q9UPY3 | cat-ELCCA pre-miR-21 Dicer processing, chemiluminescence; active compounds read high | z-score at 25 µM | 6% of 47,000 active; in the data active = z-score above about 3, passing the limit was not always enough;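 note: higher signal means more uncleaved substrate so more Dicer inhibition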
Each line names hits and unclear results; the compound was inactive in the other large screens. Shown is part of a subset that was picked to be rich in hits.

COC(=O)CSC1=C(C#N)C(c2cccc(Cl)c2)CC(=O)N1 (stereo not given)	none
CCCS(=O)(=O)N1CCN(Cc2ccc(Br)cc2)CC1	none
O=C1Sc2ccc(S(=O)(=O)Nc3cccc(Cl)c3)c3cccc1c23	none
COc1cc(S(=O)(=O)Nc2cccnc2)ccc1F	none
CC1CCc2c(sc3nnn(CC(=O)Nc4ccc(Cl)cc4)c(=O)c23)C1 (stereo not given)	Dicer processing 3.58
COc1ccc(CN2CCN(C3CCCC3)CC2)cc1OCc1ccccc1	none
Clc1ccc(-c2cn3c4ccccc4nc3n2CCCN2CCCC2)cc1	none
Cc1cc2n(n1)C(c1cccc(Cl)c1)Nc1c(C)cccc1-2 (stereo not given)	Dicer processing 6.2
CCOc1ccc(C2C(C(=O)OCCOC)=C(C)NC3=C2C(=O)CCC3)cc1OC (stereo not given)	none
Nc1cccc(-c2nc3ccc(N)cc3[nH]2)c1	none
COc1cc(C2C(C#N)=C(N)Oc3c2ccc2ccccc32)cc(Br)c1O (stereo not given)	Dicer processing 3.3
O=C1CSCC(=O)N1c1ccc(F)c(F)c1F	none
Cc1cc(C)nc(N2N=C(CSc3ccc(Cl)cc3)CC2=O)n1	none
Nc1ccc(Cc2nc3ccccc3[nH]2)cc1	none
CCCN1C(=O)C2(/C(=C(/O)c3ccc(C)cc3)C(=O)C(=O)N2CCOC)c2ccccc21 (stereo not given)	none
CCc1[nH]c(=O)cc2cc(OC)c(OC)cc12	none
COc1ccc(OCCN)cc1	none
CCOc1cc(C2C(C#N)=C(N)Oc3c2c(C)nn3-c2ccccc2)ccc1O (stereo not given)	none
O=c1oc2ccc(NS(=O)(=O)c3ccc(Cl)cc3)cc2s1	Dicer processing 9.8
CC(=O)OCC12COC(c3ccc(OC(C)=O)cc3)C(C(C)=CC1C)C2C (stereo not given)	Dicer processing 3.42
CSc1sc(C(=O)Nc2ccc(F)cc2F)c(-c2cccs2)c1C#N	none
CC1(C)C2CCC1(C)C(N1CCN(Cc3ccccc3)CC1)C2 (stereo not given)	none
COC(=O)c1sc2ncccc2c1O	none
O=C1C2=C(Nc3[nH]c(=O)[nH]c(=O)c3C2c2ccc(Cl)cc2)c2ccccc21 (stereo not given)	none
COC(=O)/C=C1\SC(=Nc2ccc(C(C)(C)C)cc2)N(c2ccc(C(C)(C)C)cc2)C1=O	none
Cc1ccc(N2CC(O)=C(c3nc4ccccc4c(=O)[nH]3)C2=N)c(C)c1	none
CCCCOC(=O)C1=C(C)NC2=C(C(=O)CCC2)C1c1ccc(C(=O)OC)cc1 (stereo not given)	none
COc1ccc2c(c1)C(=O)N(c1ccc(C)cc1)C(=O)C2	none
COc1ccc(Nc2cc(-c3ccccc3)nc3ncnn23)c(OC)c1	Dicer processing 3.7
Cc1ccc(Nc2nc(-c3ccc(O)cc3)cs2)nc1	Dicer processing 4.4
c1ccc(-c2nc3ccc(Oc4ccc5nc(-c6ccccn6)[nH]c5c4)cc3[nH]2)nc1	none
COc1ccc(OC)c(C2Nc3ccc4ccccc4c3C3=C2C(=O)CC(C)(C)C3)c1 (stereo not given)	none
COc1ccccc1N1C(=O)CC(N2CCN(c3ccccn3)CC2)C1=O (stereo not given)	none
Cc1cc(C)c2c(c1)-c1cc(C)nn1C(c1ccc3c(c1)OCO3)N2 (stereo not given)	none
NS(=O)(=O)c1ccc(Sc2ccccc2)s1	none
Cc1ccc(CSC2=NCN(Cc3ccccc3)CN2)cc1	none
CCc1nc2ccccc2n1CC(O)COc1cc(OC)cc(OC)c1 (stereo not given)	none
CCCCOC(=O)C1=C(C)NC2=C(C(=O)CC(C)(C)C2)C1c1ccc(C(=O)OC)cc1 (stereo not given)	none
C/C(Nc1ccc([N+](=O)[O-])cc1)=C1/CCOC1=O	none
COc1ccc(Nc2ncnc3ccccc23)cc1	none
COc1ccc(-c2nn3c(-c4ccccc4Cl)nnc3s2)cc1	none
c1coc(CN2CN(CCN3CCOCC3)Cn3c2nc2ccccc23)c1	none
O=C(Cc1c(F)cccc1Cl)NC(=O)Nc1ccc(Cl)cc1	none
Clc1ccc2c(c1)C1CC(c3ccccc3)=NN1C(c1ccncc1)O2 (stereo not given)	Dicer processing 15
CC1=CS(=O)(=O)c2ccc(Cl)cc21	Dicer processing 4.3
Cc1ccccc1-c1nc2cc(NCc3cccs3)ccc2o1	Dicer processing 8.2
CC(C)(C)NCC(O)Cn1c2ccccc2c2ccccc21 (stereo not given)	none
C/C(=N\N=C(/C)c1ccc(C)cc1)c1ccc(C)cc1	none
COc1ccc(C2CC(=O)c3cnc(NC4OC(=O)c5ccccc54)nc3C2)cc1OC (stereo not given)	none
O=C1Nc2ccccc2C1=Nc1ccc(Cc2ccc(N=C3C(=O)Nc4ccccc43)cc2)cc1	Dicer processing 3.9
COC(=O)CSc1nc(-c2ccccc2)c2cc(Cl)ccc2n1	none
O=C(Oc1cc2ccccc2cc1C(=O)O)c1cccc(Cl)c1	none
COc1ccc(-c2nc(S(=O)(=O)c3ccccc3)c(N3CCCCC3)o2)cc1OC	none
COc1ccccc1C1CCN(c2ccc(C(F)(F)F)cc2[N+](=O)[O-])CC1	none
Cc1noc(N2C(=O)C3C4C=CC(C4)C3C2=O)c1C (stereo not given)	none
COc1ccccc1OCCSc1nc2ncnc(N)c2[nH]1	none
CCCCC(=O)N(c1ccc2oc(=O)sc2c1)S(=O)(=O)c1ccccc1	none
N#Cc1c(N)nc2c(c1-c1ccc(Cl)cc1)CCCCC2	none
Cc1ccc(C(=O)/C=C/Nc2ccc(Cl)cc2Cl)cc1	none
COc1ccc(-c2cc(=O)c3ccc(O)cc3o2)cc1	none
COc1ccc(C2/C(=C(\O)c3ccc(C)cc3)C(=O)C(=O)N2CCN(C)C)cc1OC (stereo not given)	none
CC(=O)O/N=C(\N)c1nccnc1Sc1ccc(Cl)cc1	none
CCOC(=O)c1cc(C(=O)OCC)c(C(F)(F)F)nc1/C=C/N(C)C	none
O/N=C/N=C(NOCc1c(F)cccc1Cl)c1ccc(Cl)cc1	none
Cc1nn(-c2ccccc2)c2nc3ccccc3c(N3CCOCC3)c12	none
COc1ccc2c(c1)CCc1sc(NC(=O)c3cc(C)on3)nc1-2	none
COC(=O)C1=C(C)NC2=C(C(=O)CC(C)(C)C2)C1c1sc2ccccc2c1C (stereo not given)	none
O=C(Nc1cccc2[nH]ccc12)c1cccc(C(F)(F)F)c1	none
CCOC(=O)C1CCN(C(=O)Nc2cc(F)ccc2C)CC1	none
O=c1[nH]c(=O)n(C2O[C@H](CO)[C@@H](O)[C@H]2O)cc1Br (stereo not given in full)	none
O=S(=O)(Oc1ccc(Cl)cc1)c1c(Cl)sc(Cl)c1Br	none
CCCCCOC(=O)C1=C(C)NC2=C(C(=O)CCC2)C1c1ccc(OCC)c(OC)c1 (stereo not given)	Dicer processing 4.2
CCn1c2ccccc2c2cc(CN3CCN(S(C)(=O)=O)CC3)ccc21	Dicer processing 5.4
O=C(Nc1cccc(O)c1)c1cc2nc(-c3cccs3)cc(C(F)(F)F)n2n1	none
CCCCC(C(=O)O)N1C(=O)C2CC=C(Cl)CC2C1=O (stereo not given)	none
CCOC(=O)CSc1nc(-c2ccc(F)cc2)cc(C(F)(F)F)c1C#N	Dicer processing 3.2
Clc1ccc2c(c1)C1C=CCC1C(c1ccccc1)N2 (stereo not given)	none
O=C(c1cnn2c(C(F)F)cc(-c3ccccc3)nc12)N1CCc2ccccc2C1	none
Cc1csc2sc(-c3ccn[nH]3)c(C)c12	Dicer processing 3.5
Cn1nnnc1SCCNCc1ccc(-c2ccccc2)cc1	none
CC(C)(C)c1cc(NS(=O)(=O)c2ccc(C#N)cc2)no1	none
CCCOC(=O)C(CC)Oc1ccc2c(=O)c(Oc3ccccc3Br)coc2c1 (stereo not given)	none
